Here are results for four molecules from PubChem BioAssay (Tox21).

Structures are written as SMILES. Several values for one entry are separate records, joined by “and”; a condition that tells them apart may be missing. Equal values may be shown once. Records with an inconclusive call do not appear. The source holds several records for some structures; these can differ, active in one and inactive in another. Activity calls are given as the source filed them. Unless noted, calls come from the whole dose curve; as a rule, active = well fitted curve in the direction sought with a large enough effect in the repeat runs; inconclusive = weak or mixed curves; inactive = no such curve, though single readings can be large; an effect the other way counts as inactive or inconclusive. Starred links: 1 amine or outer side, 2 acyl side, 3 side chain; linkers in the order of their positions; H or OH if unused. Positions of bridges follow the written chain, without caps; N, C: chain ends. Non-standard residues stand in square brackets, D forms with d. Residues, ends and D or L forms follow the SMILES beside them. Chains are numbered I, II in the order given. Actinocin(9to1) = Cc1c2oc3c(C)ccc(C(=O)[*:1])c3nc-2c(C(=O)[*:2])c(N)c1=O; NMeV = CN[C@H](C(=O)O)C(C)C; Sar = CNCC(=O)O

Assay [1] concerns the target Androgen receptor (Homo sapiens) (UniProt P10275). As to the kind of experiment: qHTS assay to identify small molecule antagonists of the androgen receptor (AR) signaling pathway using the MDA cell line in the presence of 0.5 nM R1881 (AID 1259243). Note: nearly all actives have a fitted effect of over 50% in size. Note: potency is the fitted concentration of half-maximal effect. The gist of the method: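 Luminescent reporter readout (ONE-Glo, 30 min, room temperature) after 16 hr co-treatment of MDA-kb2 cells with test compounds and 0.5 nM R1881 final, at 37C without CO2. The MMTV-driven luciferase responds to both AR and GR.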

In assay [2] the target is Estrogen receptor (Homo sapiens) (UniProt P03372). Briefly: qHTS assay to identify small molecule antagonists of the estrogen receptor alpha (ER-alpha) signaling pathway using the BG1 cell line in the presence of 0.1 nM 17-beta-estradiol (AID 1259244). Note: nearly all actives have a fitted effect of over 50% in size. Note: potency is the fitted concentration of half-maximal effect. The gist of the method:
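Luciferase luminescence (ONE-Glo, 30 min at room temperature) was read after 22 hr at 37C exposure to compounds plus 17beta-estradiol at 0.1 nM final. Cells were VM7Luc4E2 with endogenous ER-alpha and an ERE-driven luciferase, pre-cultured 5 days in hormone-depleted medium.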

A short description of assay [3]: qHTS assay to identify small molecule phospholipidosis (PLD) inducers (AID 1259344; active = well fitted curve in the direction sought with a large enough effect; an effect the other way counts as inactive or inconclusive). The gist of the method:
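Image-based: LipidTOX Red pit count/intensity per well and per cell; HepG2, 24 h compound at 37 C, PFA fixation, Hoechst counterstain.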

Assay [4] can be described thus: qHTS assay to identify small molecule HDAC inhibitors - cell viability counter screen (AID 1259365). Note: series mostly up to about 92 µM; nearly all actives have a fitted effect of over 50% in size. The gist of the method:
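CellTiter-Glo luminescence (30 min, room temperature) reported viability after a 2 h compound exposure at 37 C. Cells: wild-type HCT-116, 1,500 per well, seeded the night before.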

The nature of assay [5]: qHTS assay to identify small molecule agonists of the sonic hedgehog signaling (Shh) pathway - cell viability counter screen (AID 1259366). Note: potency is the fitted concentration of half-maximal effect; nearly all actives have a fitted effect of over 50% in size. The gist of the method: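 Cytotoxicity counter screen: CellTiter-Fluor reagent added after 23 h compound exposure, then 1 h at 37C and fluorescence read. Cells were 3T3 Gli1-Luc, seeded 2,000 per well and dosed 4 h post-plating.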
A short description of assay [6]: qHTS assay to identify small molecule antagonists of the sonic hedgehog signaling (Shh) pathway - cell viability counter screen (AID 1259367). Note: nearly all actives have a fitted effect of over 55% in size. Note: potency is the fitted concentration of half-maximal effect. The gist of the method:
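Tox21 library chemicals were tested on a Gli1-Luc NIH/3T3 clone (2,000 cells/well) stimulated by conditioned medium; viability was quantified as fluorescence from CellTiter-Fluor reagent added at 23 hr.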

The nature of assay [7]: qHTS assay to identify small molecule agonists of the sonic hedgehog signaling (Shh) pathway (AID 1259368; calls by dose curve;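 note: NIH/3T3-derived 3T3Gli1-Luc cells carrying a stable Gli1-driven firefly luciferase reporter; series mostly up to about 92 µM; nearly all actives have a fitted effect of over 15% in size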). The gist of the method: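 Luminescence was read after 30 min at room temperature with luciferase reagent. Before that, 3T3Gli1-Luc cells (NIH/3T3 clone, stable Gli1-Luc reporter; 2,000/well) were exposed to compounds for 24 hr at 37C, 5% CO2, compounds being added 4 hr post-plating.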

Assay [8] in a line: qHTS assay to identify small molecule antagonists of the sonic hedgehog signaling (Shh) pathway (AID 1259369; calls by dose curve; note: nearly all actives have a fitted effect of over 45% in size; note: potency is the fitted concentration of half-maximal effect). The gist of the method:
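Antagonist mode: compound added to 3T3 Gli1-Luc cells followed by conditioned-medium stimulation, 24 h at 37 C, 5% CO2. Inhibition taken as loss of Gli1-driven luciferase luminescence.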

The target in assay [9] is Estrogen receptor beta (Homo sapiens) (UniProt Q92731). Briefly: qHTS assay to identify small molecule agonists of the estrogen receptor beta (ER-beta) signaling pathway (AID 1259377; active = well fitted activation curve with a large enough effect in the signal ratio in the repeat runs, not every such curve was filed as active; the % refers to the signal ratio). The gist of the method:
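Ratiometric beta-lactamase FRET read-out came after 2 h substrate loading at room temperature. It followed 16 h compound treatment at 37C of GripTite HEK293T cells carrying a UAS-bla reporter, plated in 2% charcoal-stripped FBS medium.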

The nature of assay [10]: qHTS assay to identify small molecule agonists of the androgen receptor (AR) signaling pathway in the presence of an antagonist - cell viability counter screen (AID 1259379).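 Note: MDA-kb2 human breast cancer cells carrying an MMTV luciferase reporter; series mostly up to about 92 µM; nearly all actives have a fitted effect of over 25% in size.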 The gist of the method:
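Cytotoxicity counter-screen run in the same wells as the nilutamide-challenged (3.0 µM final) AR agonist assay in MDA-kb2 cells. Compounds tested at 15 concentrations for 16 h, 37 °C without CO2; CellTiter-Fluor fluorescence read.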

A short description of assay [11]: qHTS assay to identify small molecule agonists of the estrogen receptor beta (ER-beta) signaling pathway - cell viability counter screen (AID 1259380). Note: nearly all actives have a fitted effect of over 30% in size. Note: potency is the fitted concentration of half-maximal effect. The gist of the method:
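Cell viability counter screen: CellTiter-Glo luminescence (30 min, room temperature) measured in the same wells as the beta-lactamase readout, after 16 hr compound exposure at 37C of ER-beta-bla HEK293T cells in 2% charcoal-stripped FBS medium.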

Assay [12] deals with Androgen receptor (Homo sapiens) (UniProt P10275). Briefly: qHTS assay to identify small molecule agonists of the androgen receptor (AR) signaling pathway in the presence of an antagonist (AID 1259381; calls by dose curve; note: nearly all actives have a fitted effect of over 15% in size; note: potency is the fitted concentration of half-maximal effect). The gist of the method: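 Agonist-mode confirmation run against 3.0 uM final nilutamide: compounds titrated at 15 concentrations onto MDA-kb2 MMTV-luciferase reporter cells. Luminescence measured with ONE-Glo following 16 hr incubation, 37C, 0% CO2.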
Androgen receptor (Homo sapiens), sequence (P10275 whole entry, looked up): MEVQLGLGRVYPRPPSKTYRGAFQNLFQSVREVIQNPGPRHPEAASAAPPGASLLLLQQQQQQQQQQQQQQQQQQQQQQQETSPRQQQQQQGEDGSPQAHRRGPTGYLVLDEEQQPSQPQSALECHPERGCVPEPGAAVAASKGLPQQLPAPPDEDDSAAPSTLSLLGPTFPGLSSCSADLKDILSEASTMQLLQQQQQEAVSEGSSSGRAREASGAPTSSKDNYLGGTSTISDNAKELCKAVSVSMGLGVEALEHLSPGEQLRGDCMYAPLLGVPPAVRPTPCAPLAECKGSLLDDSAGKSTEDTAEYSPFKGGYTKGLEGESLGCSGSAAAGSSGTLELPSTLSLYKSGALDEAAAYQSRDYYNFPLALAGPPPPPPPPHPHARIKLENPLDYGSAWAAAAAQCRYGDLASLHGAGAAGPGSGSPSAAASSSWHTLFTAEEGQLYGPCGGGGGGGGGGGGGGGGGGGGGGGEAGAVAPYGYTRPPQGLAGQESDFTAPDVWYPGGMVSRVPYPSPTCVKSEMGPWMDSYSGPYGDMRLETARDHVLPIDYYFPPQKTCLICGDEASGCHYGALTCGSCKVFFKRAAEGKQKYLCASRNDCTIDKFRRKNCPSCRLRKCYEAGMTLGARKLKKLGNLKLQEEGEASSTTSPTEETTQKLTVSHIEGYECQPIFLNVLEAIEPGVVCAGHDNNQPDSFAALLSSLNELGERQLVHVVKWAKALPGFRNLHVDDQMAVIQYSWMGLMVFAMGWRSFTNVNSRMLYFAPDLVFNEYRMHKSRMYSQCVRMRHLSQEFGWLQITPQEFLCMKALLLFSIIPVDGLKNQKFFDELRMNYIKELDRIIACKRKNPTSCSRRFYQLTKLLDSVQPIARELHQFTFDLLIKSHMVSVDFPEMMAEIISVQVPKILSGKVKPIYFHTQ

Assay [13] addresses Estrogen receptor (Homo sapiens) (UniProt P03372). Briefly: qHTS assay to identify small molecule agonists of the estrogen receptor alpha (ER-alpha) signaling pathway in the presence of an antagonist (AID 1259383; calls by dose curve; note: top concentration of the series differs between compounds; nearly all actives have a fitted effect of over 15% in size). The gist of the method:
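Agonist-mode confirmation run in the presence of 10.0nM (final) ICI-182,780 antagonist. The reporter was ERE-driven luciferase in VM7Luc4E2 cells, grown in charcoal-stripped serum. Cells were exposed to 15-concentration compound series for 22hr, then ONE-Glo luminescence was read.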

Assay [14] in a line: qHTS assay to identify small molecule agonists or antagonists of the thyroid stimulating hormone receptor (TSHR) signaling pathway - wild type cell line counter screen (AID 1259384; calls by dose curve). The gist of the method:
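Wild-type Hek293 cells, 800/well, 18 h at 37C, then compound with Ro20-1724 for 30 min RT. cAMP by HTRF (cAMP-d2/anti-cAMP cryptate), 1 h RT, fluorescence read. 15 concentrations, triplicates.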

The target of assay [15] is Thyrotropin receptor (Homo sapiens) (UniProt P16473). Briefly: qHTS assay to identify small molecule antagonists of the thyroid stimulating hormone receptor (TSHR) signaling pathway (AID 1259385; calls by dose curve; note: nearly all actives have a fitted effect of over 20% in size). The gist of the method:
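TSHR-HEK293 cells (800/well) plated 18 h, then compounds with Ro20-1724 and TSH at 1.5 ng/mL final, 30 min at room temperature. cAMP quantified by HTRF (cAMP-d2/anti-cAMP-cryptate, 1 h); 15 concentrations in triplicate.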

The nature of assay [16]: qHTS assay to identify small molecule agonists of the estrogen receptor alpha (ER-alpha) signaling pathway in the presence of an antagonist - cell viability counter screen (AID 1259386). Note: nearly all actives have a fitted effect of over 30% in size. Note: potency is the fitted concentration of half-maximal effect. The gist of the method:
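Compounds tested at 15 concentrations for 22 h at 37C alongside 10.0nM (final) ICI-182,780 antagonist, in VM7Luc4E2 cells grown in phenol red-free, charcoal-stripped medium. Viability read by CellTiter-Fluor fluorescence after 1 h reagent incubation.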

Assay [17] deals with Progesterone receptor (Homo sapiens) (UniProt P06401). As to the kind of experiment: qHTS assay to identify small molecule agonists of the progesterone receptor (PR) signaling pathway (AID 1346784; calls by dose curve; note: nearly all actives have a fitted effect of over 30% in size). The gist of the method: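 Agonist qHTS: compounds pinned onto 3,000 PR-UAS-bla HEK 293T cells per well in charcoal-stripped serum medium, 16hr at 37C, then beta-lactamase activity measured by LiveBLAzer FRET fluorescence after 2 hours at room temperature.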
Progesterone receptor (Homo sapiens), sequence (P06401 whole entry, looked up): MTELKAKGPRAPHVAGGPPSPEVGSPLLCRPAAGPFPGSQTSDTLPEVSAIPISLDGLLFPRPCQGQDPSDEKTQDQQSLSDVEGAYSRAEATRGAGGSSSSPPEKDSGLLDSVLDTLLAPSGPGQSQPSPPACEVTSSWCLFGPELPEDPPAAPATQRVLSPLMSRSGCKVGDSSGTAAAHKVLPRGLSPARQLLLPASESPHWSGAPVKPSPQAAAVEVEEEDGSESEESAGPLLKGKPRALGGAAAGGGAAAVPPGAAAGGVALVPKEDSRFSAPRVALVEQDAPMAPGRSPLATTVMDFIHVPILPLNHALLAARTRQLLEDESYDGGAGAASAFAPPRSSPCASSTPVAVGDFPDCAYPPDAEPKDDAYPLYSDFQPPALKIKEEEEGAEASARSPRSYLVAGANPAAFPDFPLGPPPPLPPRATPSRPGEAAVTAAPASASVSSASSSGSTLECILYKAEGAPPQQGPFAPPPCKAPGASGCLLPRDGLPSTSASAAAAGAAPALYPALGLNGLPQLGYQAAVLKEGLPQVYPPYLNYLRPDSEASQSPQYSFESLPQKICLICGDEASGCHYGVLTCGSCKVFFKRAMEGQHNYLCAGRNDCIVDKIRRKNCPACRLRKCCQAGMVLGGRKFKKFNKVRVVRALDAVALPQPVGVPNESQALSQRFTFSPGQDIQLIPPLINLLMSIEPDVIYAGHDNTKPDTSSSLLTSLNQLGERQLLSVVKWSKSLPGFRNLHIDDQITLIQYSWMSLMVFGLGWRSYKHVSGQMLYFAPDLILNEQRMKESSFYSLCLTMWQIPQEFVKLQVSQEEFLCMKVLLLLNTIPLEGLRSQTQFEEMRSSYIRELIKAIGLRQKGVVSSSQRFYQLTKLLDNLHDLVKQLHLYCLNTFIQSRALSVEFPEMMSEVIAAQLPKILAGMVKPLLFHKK

A short description of assay [18]: qHTS assay to identify small molecule antagonists of the estrogen receptor beta (ER-beta) signaling pathway - cell viability counter screen (AID 1259382). Note: nearly all actives have a fitted effect of over 55% in size. Note: potency is the fitted concentration of half-maximal effect. The gist of the method:
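Cytotoxicity was measured in the same wells by CellTiter-Glo luminescence after 30 min at room temperature. Cells were ER-beta-bla HEK293T in charcoal-stripped serum, given compound together with 1 nM E2 and incubated 16 h at 37C.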

Assay [19] is described as follows: qHTS assay to identify small molecule HDAC inhibitors (AID 1259364). Note: top concentration of the series differs between compounds; nearly all actives have a fitted effect of over 45% in size. The gist of the method: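 Luminescence read after 30 min room-temperature HDAC-Glo incubation measures cellular class I/II HDAC activity. Compounds were applied for 2 hr at 37 C to HCT-116 wild-type cells seeded the day before.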
The target in assay [20] is Estrogen receptor beta (Homo sapiens) (UniProt Q92731). Briefly: qHTS assay to identify small molecule antagonists of the estrogen receptor beta (ER-beta) signaling pathway (AID 1259378; active = well fitted inhibition curve with a large enough effect in the signal ratio in the repeat runs, not every such curve was filed as active; the % refers to the signal ratio). The gist of the method: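 ER-beta-UAS-bla HEK293T cells in 2% charcoal-stripped FBS medium treated with compound plus 1nM final 17-beta-estradiol for 16 hr at 37C. Beta-lactamase reporter read by FRET substrate fluorescence after 2 hours at room temperature.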
Estrogen receptor beta (Homo sapiens), sequence (Q92731 whole entry, looked up): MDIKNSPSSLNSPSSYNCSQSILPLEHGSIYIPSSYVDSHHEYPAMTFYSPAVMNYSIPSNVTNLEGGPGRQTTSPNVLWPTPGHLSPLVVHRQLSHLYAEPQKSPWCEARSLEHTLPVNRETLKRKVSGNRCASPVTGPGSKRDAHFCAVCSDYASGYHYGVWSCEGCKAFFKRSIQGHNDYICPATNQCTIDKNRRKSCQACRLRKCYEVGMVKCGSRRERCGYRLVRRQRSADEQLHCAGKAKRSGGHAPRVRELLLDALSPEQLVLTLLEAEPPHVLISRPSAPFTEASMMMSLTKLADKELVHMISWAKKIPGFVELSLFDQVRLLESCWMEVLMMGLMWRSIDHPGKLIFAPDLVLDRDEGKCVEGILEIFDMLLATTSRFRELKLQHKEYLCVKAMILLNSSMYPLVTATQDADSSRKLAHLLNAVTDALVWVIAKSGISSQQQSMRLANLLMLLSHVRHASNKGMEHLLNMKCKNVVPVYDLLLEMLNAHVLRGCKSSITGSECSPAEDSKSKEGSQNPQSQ

Thyrotropin receptor (Homo sapiens), sequence (P16473 whole entry, looked up): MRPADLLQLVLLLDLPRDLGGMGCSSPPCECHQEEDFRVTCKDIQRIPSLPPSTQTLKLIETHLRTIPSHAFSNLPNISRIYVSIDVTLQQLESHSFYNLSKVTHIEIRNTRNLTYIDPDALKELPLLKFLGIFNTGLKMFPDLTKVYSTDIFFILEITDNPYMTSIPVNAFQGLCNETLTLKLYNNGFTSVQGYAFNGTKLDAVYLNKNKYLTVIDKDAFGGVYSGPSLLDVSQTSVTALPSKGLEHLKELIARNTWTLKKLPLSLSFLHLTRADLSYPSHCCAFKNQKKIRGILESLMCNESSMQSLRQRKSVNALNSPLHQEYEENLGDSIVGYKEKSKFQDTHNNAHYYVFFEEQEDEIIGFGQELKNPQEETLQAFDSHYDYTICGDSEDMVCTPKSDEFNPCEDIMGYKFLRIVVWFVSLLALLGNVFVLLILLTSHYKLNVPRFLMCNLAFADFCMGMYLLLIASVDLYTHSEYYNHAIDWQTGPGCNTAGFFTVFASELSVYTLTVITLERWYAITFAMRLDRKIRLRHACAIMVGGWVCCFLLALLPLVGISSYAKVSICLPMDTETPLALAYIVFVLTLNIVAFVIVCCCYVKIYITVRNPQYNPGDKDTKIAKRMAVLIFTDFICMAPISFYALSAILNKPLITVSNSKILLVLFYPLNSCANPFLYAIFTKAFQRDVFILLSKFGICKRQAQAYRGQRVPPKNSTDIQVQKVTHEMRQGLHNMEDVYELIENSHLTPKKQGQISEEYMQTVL
Estrogen receptor (Homo sapiens), sequence (P03372 whole entry, looked up): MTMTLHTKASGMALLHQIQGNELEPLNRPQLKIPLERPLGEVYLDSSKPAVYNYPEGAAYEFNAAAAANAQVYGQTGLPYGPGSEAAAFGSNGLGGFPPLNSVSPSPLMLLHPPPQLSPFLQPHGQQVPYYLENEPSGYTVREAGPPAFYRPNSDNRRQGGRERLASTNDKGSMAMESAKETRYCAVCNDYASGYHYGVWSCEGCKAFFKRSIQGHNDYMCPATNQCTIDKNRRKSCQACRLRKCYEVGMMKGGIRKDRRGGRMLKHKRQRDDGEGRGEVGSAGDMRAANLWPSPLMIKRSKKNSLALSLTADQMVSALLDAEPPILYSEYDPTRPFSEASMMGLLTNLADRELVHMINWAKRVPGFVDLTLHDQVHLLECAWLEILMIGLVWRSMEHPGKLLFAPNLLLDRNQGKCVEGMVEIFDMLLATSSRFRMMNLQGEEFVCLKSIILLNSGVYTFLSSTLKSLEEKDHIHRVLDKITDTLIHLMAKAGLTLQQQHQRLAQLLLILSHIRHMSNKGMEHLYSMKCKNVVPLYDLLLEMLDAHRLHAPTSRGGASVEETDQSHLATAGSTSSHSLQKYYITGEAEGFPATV

As to `CCN(CC)C(=S)SSC(=S)N(CC)CC`, the Potency in assay [1] is 122 nM (active) and 39.5 nM (active) and 106 nM (active); in [2] it was 243 nM (active) and 279 nM (active); in [5], 243 nM (active) and 99.2 nM (active) and 596 nM (active); in assay [6] it was 433 nM (active) and 1.25 µM (active) and 2.66 µM (active); in assay [8] it was 217 nM (active) and 7.9 nM (active) and 1.33 µM (active); in assay [11], 222 nM (active) and 133 nM (active). Further, the Potency entry in assay [3], in assay [4], in assay [7], in assay [10], in [12] and in assay [13] was “inactive” each time. In addition, the Potency entry in assay [14], in assay [15], in assay [16] and in assay [17] was “inactive” throughout. Moreover, the outcome in [9] was inactive.

Turning to `Cc1c2oc3c(C)ccc(C(=O)N[C@@H]4C(=O)N[C@H](C(C)C)C(=O)N5CCC[C@H]5C(=O)N(C)CC(=O)N(C)[C@@H](C(C)C)C(=O)O[C@@H]4C)c3nc-2c(C(=O)N[C@@H]2C(=O)N[C@H](C(C)C)C(=O)N3CCC[C@H]3C(=O)N(C)CC(=O)N(C)[C@@H](C(C)C)C(=O)O[C@@H]2C)c(N)c1=O` (I: T[dV]P[Sar][NMeV] / II: T[dV]P[Sar][NMeV]; ester I:1-I:C, II:1-II:C; linker I:N-II:N via Actinocin(9to1)), the Potency in assay [1] was 26.6 nM (active) and 9.4 nM (active); in [2], 23.7 nM (active) and 53.1 nM (active); in assay [5], 42.1 nM (active) and 168 nM (active); in assay [6], 42.1 nM (active) and 119 nM (active); in [8], 2.1 nM (active); in assay [16], 26.6 µM (active) and 10.6 µM (active). The Potency result in [3], in assay [4], in assay [7], in assay [11], in [12] and in assay [18] was “inactive” each time. Further, the Potency result in [13] and in [17] was “inactive” each time. For the same molecule, the molecule was called inactive in [9].

For `Nc1nc(=S)c2[nH]cnc2[nH]1`, the Potency entry in assay [1], in assay [2], in [3], in [19], in [4] and in [6] was “inactive” each time. Besides, the Potency entry in assay [7], in assay [20], in assay [12], in assay [13], in assay [14] and in assay [15] was “inactive” throughout. The Potency result in assay [16] and in assay [17] was “inactive” throughout. Moreover, the Potency in assay [8] is 842 nM (active) and 545 nM (active) and 596 nM (active); in assay [11], 3.06 µM (active) and 2.98 µM (active). Besides, the molecule was called inactive in assay [9].

Regarding `Nc1ccc(O)cc1`, the Potency in assay [1] is 25.3 µM (active) and inactive; in [2], 28.4 µM (active) and inactive; in assay [5], 17.9 µM (active); in assay [6] it was 31.8 µM (active) and inactive; in [8], 7.99 µM (active) and inactive; in [12], 5.04 µM (active) and inactive. In addition, the Potency was 63.5 µM (active) and inactive in assay [18]; 31.8 µM (active) and inactive in assay [16]. For the same molecule, the Potency entry in assay [3], in assay [19], in assay [4], in [7], in assay [11] and in [13] was “inactive” throughout. The Potency result in assay [14], in [15] and in [17] was “inactive” each time. In assay [9], the outcome was inactive.
